Test results taken from PubChem BioAssay AID504332 (National Center for Advancing Translational Sciences (NCATS), 2011).
Screen size: about 350,000 compounds; about 31,000 (8.9%) were called active. Roughly 15% stayed inconclusive and do not appear here. This excerpt belongs to a sample that is enriched for actives. Values without a mark were called inactive. The call rests on the fitted dose curve; in most records, active means well fitted inhibition curve with a large enough effect; inconclusive means small, poorly fitted or top-dose-only effect; inactive means no such curve, though single readings can be large or run the other way.

These compounds were tested against Histone-lysine N-methyltransferase EHMT2 (Homo sapiens) (UniProt Q96KQ7) (assay: qHTS Assay for Inhibitors of Histone Lysine Methyltransferase G9a). Settings: G9a H3K9 monomethylation, AlphaScreen, 2 h; series mostly up to 59 µM; activity, negative = inhibition: at the top concentration.
How it was run: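 AlphaScreen detection with an anti-monomethyl H3K9 antibody quantified product after a 2 h room-temperature reaction containing 500 nM biotinylated H3K9 peptide, 20 µM SAM and 20 nM enzyme, which had been preincubated 15 min with compound.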
Further: nearly all actives have a fitted effect of over 75% in size.
On the % scale 0 is the no-effect control and ±100 the full control effect; potency means the concentration at half of the fitted maximal effect.

Histone-lysine N-methyltransferase EHMT2 (Homo sapiens), sequence (Q96KQ7 913-1193 limits assumed): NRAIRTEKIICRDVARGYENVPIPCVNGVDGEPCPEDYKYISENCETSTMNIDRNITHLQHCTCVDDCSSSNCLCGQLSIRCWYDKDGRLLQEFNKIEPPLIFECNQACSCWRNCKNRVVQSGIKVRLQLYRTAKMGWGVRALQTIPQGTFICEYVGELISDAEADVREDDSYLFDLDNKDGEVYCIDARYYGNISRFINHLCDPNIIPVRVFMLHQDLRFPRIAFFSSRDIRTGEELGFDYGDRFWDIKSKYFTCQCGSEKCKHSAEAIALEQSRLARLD

SMILES	Potency	activity, negative = inhibition
CCNC(=O)c1cc2n(n1)CCCN(Cc1ccc(C)cc1)C2=O		-1.49% [at 12.7 µM]
CC(C)CC(=O)NC(=S)Nc1cc(C(=O)O)ccc1Cl		10.6%
COc1ccc(C(=O)Nc2ccc(N3CCC(C)CC3)cc2)cc1Br		-10% [at 102 µM]
Cc1cc2c(c(=O)n1Cc1ccccc1)C1O[C@](CCCCN3C(=O)c4ccccc4C3=O)(Cc3ccccc31)O2		-0.249% [at 2.33 µM]
Cn1nnnc1SCCCNCc1ccc(Cl)cc1		0.182%
Cc1ccccc1CNC(=O)CCc1cn(Cc2ccccc2C)c2ccccc12		-27.4%
CC(=O)N1Cc2ccccc2CC1C(=O)O (stereo not drawn)	17.8 µM (active)	
CN(C)CCCn1c(N)c(C#N)c2nc(C#N)c(C#N)nc21	25.1 µM (active)	
Cc1ccc(-n2nc(CO)c(C(=O)NCCc3ccccc3)n2)cc1		7.14%
Cc1cccc(N2CCN(C(=O)c3oc(=O)c4ccccc4c3-c3ccccc3)CC2)c1C		-10.9%
COc1ccc(NS(=O)(=O)c2cccc(C(=O)NCCc3ccc(S(N)(=O)=O)cc3)c2)cc1		9.68% [at 12.7 µM]
CCOc1cc(-c2nnc(SCC(=O)NC3CCCCC3)nc2-c2ccc(OC)c(OCC)c2)ccc1OC	8.91 µM (active)	
COC(=O)Cc1[nH]n(-c2nc3ccccc3s2)c(=O)c1C(C)=Nc1ccc(OC)cc1	2.82 µM (active)	
COc1ccc(Cl)cc1C(=O)Nc1ccc(N(C)C(C)=O)cc1		23.8%
COc1ccccc1CNc1ccc(-c2nc(-c3ccccc3C)no2)cc1[N+](=O)[O-]		-40.2%
COC(=O)c1c(NC(=O)C(C)Oc2ccc(Cl)c(C)c2)sc(C)c1C (stereo not drawn)		3.93%
Cc1ccc(C(=O)Nc2ccc(OCc3cc(=O)n4c5c(sc4n3)CCCC5)cc2)cc1		7.45%
CCn1c2ccccc2c2nnc(N3CCN(c4cc(C)ccc4C)CC3)nc21		-21.8%
O=C(O)CSCc1nc2ccccc2s1		-10.2%
CCc1ccc2ncc(C(=O)c3ccccc3)c(N3CCOCC3)c2c1	56.2 µM (active)	
CCn1cc(C(=O)NCCc2ccccc2)c(=O)c2cc(S(=O)(=O)N3CCCCCC3)ccc21		-10.9%
Cc1nc2sc(C)c(C)n2c(=O)c1S(=O)(=O)NCCc1ccc(Cl)cc1		-7.89%
O=C(c1ccc2c(c1)N(Cc1ccc(Cl)cc1)C(=O)c1ccccc1S2(=O)=O)N1CCCCC1		-1.97%
Cc1ccccc1-n1nc(C)c2c1N=C1C(Cl)=CC(Cl)=CN1C2c1ccc(C(=O)O)cc1 (stereo not drawn)	25.1 µM (active)	

SMILES	Potency	activity, negative = inhibition
O=C(NNC(=O)c1cc(S(=O)(=O)N2CCCCC2)ccc1Cl)c1ccccc1O		36.2% [at 12.7 µM]
OCC[C@H]1C[C@H](O)[C@@H](O)[C@]2(Cc3ccccc3CO2)O1		12.3% [at 2.33 µM]
c1coc(-c2nc3nc4ccccc4n3nc2-c2ccco2)c1	10 µM (active)	
FC(F)(F)c1ccc2c3n(nc2c1)CCN=C3c1ccc(Cl)cc1		23% [at 2.33 µM]
CCOc1ncccc1C(=O)OCC(=O)Nc1cccc(S(=O)(=O)N2CCCCCC2)c1		-1.01% [at 2.33 µM]
COc1cccc(C(=O)OCc2cc(=O)oc3c(C)c(C)ccc23)c1OC		-5.18% [at 102 µM]
CC(=O)c1ccc2c(ccc3ccccc32)c1		-4.88%
Cc1cc(=O)oc2c(C)c(OC(C)C(=O)NC3CCN(Cc4ccccc4)CC3)ccc12 (stereo not drawn)		-0.627% [at 102 µM]
O=C(N[C@@H](Cc1ccccc1)C(=O)OCc1ccccc1)c1nc[nH]c1C(=O)NC1CCNCC1		-7.95% [at 2.33 µM]
Cc1ccccc1-c1nnc(SCC(=O)NCc2ccc3c(c2)OCO3)n1C		-10.1% [at 12.7 µM]
COc1ccc(NCCc2ccccn2)cc1	39.8 µM (active)	
Cc1ccc(CNC(=O)CSc2c3c(nc4cc(Cl)ccc24)CCCC3)cc1		-3.31%
COc1cccc(C2c3[nH]c4ccccc4c3CCN2Cc2cccc(C)n2)c1 (stereo not drawn)	44.7 µM (active)	
Cc1ccc(CSCC(=O)N(C)CC(=O)Nc2ccc(C)cc2)cc1		-0.261% [at 102 µM]
Cc1ccc(C)c(N2CCN(C(=O)CN3C(=O)COc4ccc(S(=O)(=O)N5CCCCCC5)cc43)CC2)c1		1.44%
CCn1c(=O)c2ccccc2n(CC(=O)N2CCCc3ccccc32)c1=O		-7.66% [at 0.501 µM]
CN(C(=O)CSc1nncc2ccccc12)C1CCCCC1	50.1 µM (active)	
Cc1ccc(C)c2sc(NC(=O)c3ccc(S(=O)(=O)N4CCCC4)cc3)nc12		4.68%
O=C(CN1CCOCC1)Nc1ccc(NC(=O)CN2CCOCC2)c(Cl)c1		-22.4% [at 102 µM]
Cc1ccc(C2=NN(C(=O)COc3ncnc4ccccc34)C(c3ccco3)C2)cc1 (stereo not drawn)		10.3% [at 102 µM]
CCOc1cc(/C=C/C(=O)OCC(=O)NCCN2C(=O)CSC2=O)ccc1OCC(C)C		17.6% [at 12.7 µM]
COCCOC(=O)C1=C(C)NC(=O)NC1c1ccc(Cl)cc1 (stereo not drawn)		20.2%
Cc1ccc(NC(=O)c2ccc(CN3CC(=O)N4CCCCC4C3=O)cc2)c(Cl)c1 (stereo not drawn)		-21.2%
Cc1ccccc1CS(=O)(=O)CC1Nc2ccc(C(=O)NCc3ccc(Cl)cc3)cc2NC1=O (stereo not drawn)	10 µM (active)	
